# Records with an inconclusive call do not appear. Activity calls are given as the source filed them. Rule for the calls, unless noted: active = hit-call score of the fitted dose curve at least 0.9, where 1 is the maximum; inactive = score below 0.9.
# Columns and labels:
# [1] = CCTE_Harrill_HTTr_CellCount_MCF7: CCTE's Cell Proliferation Assessment for the High-Throughput Transcriptomics (HTTr) Platform, Harrill Lab (AID 2284012; active = hit-call score of the fitted dose curve at least 0.9, where 1 is the maximum;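 note: cells exposed to compound for six hours; intended direction is loss of nuclei count meaning fewer cells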)
# Method in brief: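 Cell count from high-content imaging of Hoechst-labeled nuclei serves as viability/growth readout. Chemicals were applied to MCF-7 cells in eight concentrations for six hours, with fitting in both directions relative to DMSO.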
# [2] = CCTE_Shafer_MEA_acute_burst_number: CCTE's Neural Acute Assay for Single-Electrode Bursts, Shafer Lab (AID 2284013)
# Method in brief: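 Percent change in single-electrode burst number per well, from 40-min recordings taken before and after adding compound (0.03-40 uM) to primary rat cortical neurons on MEA plates at DIV 13 or 15, 37 C.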
# [3] = CCTE_Shafer_MEA_acute_burst_duration_mean: CCTE's Neural Acute Assay for Mean Burst Duration, Shafer Lab (AID 2284014);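 note: hits are decreases in mean burst duration relative to DMSO controls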
# Method in brief: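 Rat cortical cultures, DIV 13/15; 40 min baseline, then 40 min with compound (0.03-40 uM), 37 C. Spikes: 300-5000 Hz band-pass, 8x rms threshold. Read-out: % change in mean single-electrode burst duration, DMSO-referenced, loss direction.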
# [4] = CCTE_Shafer_MEA_acute_per_burst_spike_number_mean: CCTE's Neural Acute Assay for Average Number of Spikes Per Burst, Shafer Lab (AID 2284015);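 note: hits are decreases in mean spikes per burst versus baseline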
# Method in brief: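 We recorded spontaneous network firing of rat cortical neurons for 40 min before and 40 min during exposure to compound at 0.03-40 uM, at 37 C. Spikes were detected adaptively at 8x rms noise, and the change in average spikes per burst was fitted against DMSO.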
# [5] = CCTE_Shafer_MEA_acute_interburst_interval_mean: CCTE's Neural Acute Assay for Mean Interburst Interval, Shafer Lab (AID 2284016);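 note: percent change of mean interburst interval versus each well's own pre-dose baseline; curves fitted for decrease in interburst interval relative to DMSO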
# Method in brief: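 MEA recording of spontaneous network bursting in primary rat cortical cultures; mean interburst interval was compared before and after a 40-min compound exposure (0.03-40 uM) and expressed as percent change, relative to DMSO.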
# [6] = CCTE_Shafer_MEA_acute_burst_percentage_mean: CCTE's Neural Acute Assay for Percentage of Spikes in a Burst, Shafer Lab (AID 2284017)
# Method in brief: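 Compounds were tested at 0.03-40 uM on primary rat cortical neuron networks grown over microelectrodes, with at least three wells per compound. Spontaneous firing was recorded for 40 min before and 40 min after dosing, and the change in burst percentage was computed per well.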
# [7] = CCTE_Shafer_MEA_acute_burst_percentage_std: CCTE's Neural Acute Assay for Standard Deviation of Burst Percentage, Shafer Lab (AID 2284018);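 note: fitted in the negative direction so actives lower burst percentage SD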
# Method in brief: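 Rat primary cortical neurons on 48-well MEAs, DIV 13 or 15, 37 C. 40-min baseline then 40-min recording with compound (0.03-40 uM); well-level SD of per-electrode burst spike percentage, expressed as percent change from baseline.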
# [8] = CCTE_Shafer_MEA_acute_per_network_burst_spike_number_mean: CCTE's Neural Acute Assay for Average Number of Spikes in a Network Burst, Shafer Lab (AID 2284019)
# Method in brief: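 Rat cortical cultures, DIV 13/15; spike threshold 8x rms noise, 300-5000 Hz band-pass, 12.5 kHz sampling; wells need >/= 10 active electrodes. Compound 0.03-40 uM, 40 min, 37 C; % change vs own baseline, DMSO negative control.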
# [9] = CCTE_Shafer_MEA_acute_per_network_burst_spike_number_std: CCTE's Neural Acute Assay for Standard Deviation of Number of Spikes in a Network Burst, Shafer Lab (AID 2284020);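 note: fitted for decrease in spike-number SD versus DMSO so actives lower it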
# Method in brief: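 Rat cortical cultures, DIV 13/15, 37 C; 20-min stabilisation, 40-min baseline, compound 0.03-40 uM, 40-min re-record. Spikes detected at 8x rms noise (300-5000 Hz band-pass). Readout: % change from baseline in per-burst spike-number SD.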
# [10] = CCTE_Shafer_MEA_acute_per_network_burst_electrodes_number_mean: CCTE's Neural Acute Assay for Mean Number of Electrodes in a Network Burst, Shafer Lab (AID 2284021);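 note: curves fitted for decreases only so hits reduce electrodes per burst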
# Method in brief: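 Rat primary cortical neurons on 48-well MEAs, DIV 13 or 15, were treated at 0.03-40 uM. Spikes were detected at 8x rms noise and recorded at 37 C. The mean electrodes per network burst in a 40 min exposure recording was expressed as percent change from a 40 min baseline.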
# [11] = CCTE_Shafer_MEA_acute_network_burst_percentage: CCTE's Neural Acute Assay for Percentage of Network Bursts, Shafer Lab (AID 2284022);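 note: curves fitted for loss so actives lower network burst percentage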
# Method in brief: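 Rat primary cortical neuron networks on 48-well MEA plates, DIV 13 or 15, treated acutely with compound (0.03-40 uM, at least three wells). Percent of spikes within network bursts compared between 40-min recordings before and during exposure at 37 C, expressed as percent change.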
# [12] = CCTE_Shafer_MEA_acute_cross_correlation_area: CCTE's Neural Acute Assay for Area of Cross Correlation, Shafer Lab (AID 2284024);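 note: curves fitted for loss of cross-correlation area so actives lower synchrony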
# Method in brief: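 Rat primary cortical neurons on 48-well MEA, DIV 13 or 15; compounds 0.03-40 uM. Baseline and post-exposure 40 min recordings at 37 C; percent change in area under pooled inter-electrode cross-correlation near zero lag, relative to DMSO.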
# [13] = CCTE_Shafer_MEA_acute_cross_correlation_HWHM: CCTE's Neural Acute Assay for Cross Correlation at Half Width at Half Maximum, Shafer Lab (AID 2284026);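 note: percent change per well from pre-dose baseline in spike cross-correlogram half width; hits are a decrease in cross-correlogram half width relative to DMSO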
# Method in brief: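 Rat primary cortical neurons on 48-well MEA plates; 40-min baseline and 40-min post-exposure recordings at 37 C on DIV 13 or 15, compounds 0.03-40 uM. Spikes detected at 8x rms noise; percent change in cross-correlogram HWHM per well vs baseline.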
# [14] = CCTE_Shafer_MEA_acute_synchrony_index: CCTE's Neural Acute Assay for Synchrony, Shafer Lab (AID 2284027);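 note: network synchrony index of spontaneous spiking in primary rat cortical neurons on MEAs; fitted for loss of signal so actives lower synchrony relative to DMSO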
# Method in brief: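 The synchrony index is taken as percent change per well between a 40 min baseline and a 40 min recording with compound (0.03–40 uM), at 37C. Rat cortical cultures on multiwell MEAs at DIV 13 or 15, spike threshold 8× rms noise.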
# [15] = CCTE_Harrill_HTTr_Apoptosis_MCF7: CCTE's 6-hour Apoptosis Assessment for the High-Throughput Transcriptomics (HTTr) Platform, in MCF-7 cells cultured in DMEM + 10% fetal bovine serum, Harrill Lab (AID 2284011)
# Method in brief: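 MCF-7 cells in DMEM + 10% FBS exposed 6 h to chemicals over an eight-point dilution series. Caspase-3/7 activation imaged by high-content CellEvent Green staining; fitted bidirectionally versus DMSO.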
# [16] = molecular target: Estrogen receptor (Homo sapiens) (UniProt P03372); assay: CCTE_Deisenroth_AIME_384WELL_LUC_Active: CCTE's 384-well Estrogen Receptor Transactivation Assay with AIME metabolic competence (ERTA luciferase; metabolism positive), Deisenroth Lab (AID 2284030; active = hit-call score of the fitted dose curve at least 0.9, where 1 is the maximum)
# Method in brief: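 Chemicals (10-point, 0.002-200 uM) were first incubated 2 hours with alginate-immobilized induced male Sprague Dawley rat liver S9. The conditioned medium was then applied to VM7Luc4E2 cells for 24 hours, with ER luciferase induction read by luminescence relative to 17beta-estradiol.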
# [17] = molecular target: Estrogen receptor (Homo sapiens) (UniProt P03372); assay: CCTE_Deisenroth_AIME_96WELL_LUC_Active: CCTE's 96-well Estrogen Receptor Transactivation Assay with AIME metabolic competence (ERTA luciferase; metabolism positive), Deisenroth Lab (AID 2284023; active = hit-call score of the fitted dose curve at least 0.9, where 1 is the maximum)
# Method in brief: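 Metabolism-positive mode: induced rat hepatic S9 in alginate microspheres conditions test solutions (0.002 - 200 uM, 10 points) for 2 hours. VM7Luc4E2 ER luciferase reporter cells then exposed 24 h; positive-direction fit against 17beta-estradiol, n=4 typical.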
# [18] = molecular target: Estrogen receptor (Homo sapiens) (UniProt P03372); assay: CCTE_Deisenroth_AIME_96WELL_LUC_Inactive: CCTE's 96-well Estrogen Receptor Transactivation Assay without AIME metabolic competence (ERTA luciferase; metabolism negative), Deisenroth Lab (AID 2284025; active = hit-call score of the fitted dose curve at least 0.9, where 1 is the maximum)
# Method in brief: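 Metabolism-negative arm: chemicals (0.002–200 uM, 10 points) incubated 2 h with alginate-water microspheres, then medium moved onto VM7Luc4E2 cells for 24 h luciferase read-out. Positive direction vs 17beta-estradiol; n≥4 experiments.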
# [19] = CCTE_Deisenroth_AIME_96WELL_CTox_Active: Cytotoxicity Assessment (CTOX) in CCTE's 96-well Estrogen Receptor Transactivation Assay with AIME metabolic competence (metabolism positive), Deisenroth Lab (AID 2284028; active = hit-call score of the fitted dose curve at least 0.9, where 1 is the maximum)
# Method in brief: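 Cytotoxicity in VM7Luc4E2 breast cells after 24 h exposure to medium from a 2 h metabolic pre-incubation with induced rat hepatic S9 in alginate microspheres; fluorescent live-cell protease readout, 10-point series 0.002–200 uM, n=4.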
# [20] = CCTE_Deisenroth_AIME_96WELL_CTox_Inactive: Cytotoxicity Assessment (CTOX) in CCTE's 96-well Estrogen Receptor Transactivation Assay without AIME metabolic competence (metabolism negative), Deisenroth Lab (AID 2284029; active = hit-call score of the fitted dose curve at least 0.9, where 1 is the maximum)
# Method in brief: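 Metabolism-negative mode: alginate-water lids without rat S9, 2 h pre-incubation of 10-point series (0.002 - 200 uM). Conditioned medium on VM7Luc4E2 cells 24 h; loss of fluorescent live-cell protease signal marks cytotoxicity.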
# Estrogen receptor (Homo sapiens), sequence (P03372 whole entry, looked up): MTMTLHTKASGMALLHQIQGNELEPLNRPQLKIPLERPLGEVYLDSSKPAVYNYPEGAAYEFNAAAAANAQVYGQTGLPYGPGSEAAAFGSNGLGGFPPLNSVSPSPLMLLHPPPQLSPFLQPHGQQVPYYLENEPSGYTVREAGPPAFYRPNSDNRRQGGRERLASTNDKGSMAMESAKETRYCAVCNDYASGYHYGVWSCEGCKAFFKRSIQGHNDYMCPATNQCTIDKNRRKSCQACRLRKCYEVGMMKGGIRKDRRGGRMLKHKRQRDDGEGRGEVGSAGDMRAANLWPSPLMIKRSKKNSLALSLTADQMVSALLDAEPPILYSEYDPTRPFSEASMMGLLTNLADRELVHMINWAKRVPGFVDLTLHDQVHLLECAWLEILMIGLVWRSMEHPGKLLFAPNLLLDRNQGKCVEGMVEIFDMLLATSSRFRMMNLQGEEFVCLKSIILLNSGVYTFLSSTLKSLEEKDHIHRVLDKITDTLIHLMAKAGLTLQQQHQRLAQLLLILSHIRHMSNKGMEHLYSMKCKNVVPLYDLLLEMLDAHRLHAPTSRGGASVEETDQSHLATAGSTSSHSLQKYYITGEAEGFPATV
compound,measurement,setting,value
CCC(C)c1ccccc1 (configuration not stated),outcome,[1],inactive
CC1(C)CC(O)CC(C)(C)N1[O],outcome,[1],inactive
same,outcome,[2],inactive
same,outcome,[3],inactive
same,outcome,[4],inactive
same,outcome,[5],inactive
same,outcome,[6],inactive
same,outcome,[7],inactive
same,outcome,[8],inactive
same,outcome,[9],inactive
same,outcome,[10],inactive
same,AC50,[11],0.0204 µM (active)
same,outcome,[12],inactive
same,outcome,[13],inactive
same,outcome,[14],inactive
Cc1ccc([N+](=O)[O-])cc1N,outcome,[15],inactive
same,outcome,[16],inactive
CCCCCC(=O)OCC,outcome,[15],inactive
same,outcome,[16],inactive
O=C(OCc1ccccc1)c1ccc(O)cc1,outcome,[1],inactive
CCCC(C)C(=O)OCC (configuration not stated),outcome,[15],inactive
same,outcome,[2],inactive
same,outcome,[3],inactive
same,outcome,[4],inactive
same,outcome,[5],inactive
same,outcome,[6],inactive
same,outcome,[7],inactive
same,outcome,[8],inactive
same,outcome,[9],inactive
same,outcome,[10],inactive
same,outcome,[11],inactive
same,outcome,[12],inactive
same,outcome,[13],inactive
same,outcome,[14],inactive
O=C(O[C@@H]1Cc2c(O)cc(O)cc2O[C@@H]1c1cc(O)c(O)c(O)c1)c1cc(O)c(O)c(O)c1,outcome,[1],inactive
CC(C)(O)Cc1ccccc1,outcome,[1],inactive
N#Cc1ccc(C(c2ccc(C#N)cc2)n2cncn2)cc1,outcome,[15],inactive
same,outcome,[16],inactive
CCCCCCC=O,outcome,[1],inactive
CCCCCCCO,outcome,[1],inactive
CCCCOCC(C)O (configuration not stated),outcome,[1],inactive
CC(C)OC(=O)c1ccccc1,outcome,[1],inactive
CCCCCCCCCCCCCC(=O)OC(C)C,outcome,[15],inactive
same,outcome,[16],inactive
C=C(C)[C@@H]1CC=C(C)CC1,outcome,[1],inactive
CC(C)(C)NC(=O)[C@H]1CC[C@H]2[C@@H]3CC[C@H]4NC(=O)C=C[C@]4(C)[C@H]3CC[C@]12C,outcome,[1],inactive
COc1ccc(-c2coc3cc(O)cc(O)c3c2=O)cc1,outcome,[1],inactive
same,AC50,[17],2.14 µM (active)
same,AC50,[18],0.971 µM (active)
same,AC50,[19],75.9 µM (active)
same,AC50,[20],156 µM (active)
CC(=O)CCC=C(C)C,outcome,[1],inactive
COc1cc(O)c(C(=O)c2ccccc2)cc1S(=O)(=O)O,outcome,[1],inactive
CC(=O)c1ccc(S(=O)(=O)NC(=O)NC2CCCCC2)cc1,outcome,[1],inactive
CC(=O)/C=C/C1C(C)=CCCC1(C)C (configuration not stated),outcome,[15],inactive
same,outcome,[1],inactive
same,outcome,[16],inactive
COC(=O)C=Cc1ccccc1,outcome,[1],inactive
O=C(O)/C=C/c1ccccc1,outcome,[1],inactive
same,outcome,[16],inactive
CC(C)=CCCC(C)=CC#N,outcome,[16],inactive
CCCCCCCCCCCCCCCCCCOS(=O)(=O)O,outcome,[16],inactive

# — PubChem BioAssay (EPA / NIEHS)
